# Test results reported in PubChem BioAssay (Tox21).
# Results filed as inconclusive are left out. A call without a number means that no potency is given here. Unmarked numbers belong to inactive results. Active and inactive are the calls of the source. Unless noted, calls come from the whole dose curve; as a rule, active = well fitted curve in the direction sought with a large enough effect in the repeat runs; inconclusive = weak or mixed curves; inactive = no such curve, though single readings can be large; an effect the other way counts as inactive or inconclusive.
# Legend:
# [1] = target: Retinoic acid receptor RXR-alpha (Homo sapiens) (UniProt P19793); experiment: qHTS assay to identify small molecule agonists of the RXR signaling pathway (AID 1159527; calls by dose curve; note: nearly all actives have a fitted effect of over 35% in size)
# In short: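 16 hr incubation of compound-treated RXR-alpha-UAS-bla HEK 293T cells (2% charcoal-stripped FBS, 37 C) preceded a 2 hr room-temperature LiveBLAzer FRET substrate step and blue/green fluorescence measurement.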
# [2] = qHTS assay to identify small molecule agonists of the RXR signaling pathway - cell viability counter screen (AID 1159529);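 note: HEK 293T cells carrying an RXR-alpha UAS beta-lactamase reporter; series mostly up to about 77 µM; nearly all actives have a fitted effect of over 50% in size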
# In short: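 In this parallel viability measure, GeneBLAzer RXR-alpha HEK 293T cells (2% charcoal-stripped FBS) were given a 5 hr preincubation, treated with compounds 16 hr at 37 C, and read by CellTiter-Glo luminescence.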
# [3] = qHTS assay to identify small molecule antagonists of the retinoid acid receptor (RAR) signaling pathway - cell viability counter screen (AID 1159551); note: nearly all actives have a fitted effect of over 35% in size
# In short: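 Viability of C3RL4 cells is quantified from ATP by luminescence after 6 h treatment at 37 C with compounds and 1 uM retinol.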
# [4] = qHTS assay to identify small molecule antagonists of the retinoic acid receptor (RAR) signaling pathway (AID 1159552; note: nearly all actives have a fitted effect of over 50% in size)
# In short: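 C3RL4 RARE-luc cells, overnight plating; retinol 1 uM final added right after compound; 6 hr 37 C; luciferase read at 30 min RT.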
# [5] = qHTS assay to identify small molecule agonists of the constitutive androstane receptor (CAR) signaling pathway - cell viability counter screen (AID 1224836); note: series mostly up to about 92 µM; nearly all actives have a fitted effect of over 45% in size
# In short: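 Using CellTiter-Fluor, viability of HepG2 cells harbouring hCAR and CYP2B6-2.2kb was measured following 23 h incubation with a 15-concentration compound series plus PK11195 (0.75 uM final).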
# [6] = qHTS assay to identify small molecule antagonists of the constitutive androstane receptor (CAR) signaling pathway - cell viability counter screen (AID 1224837); note: series mostly up to about 92 µM; nearly all actives have a fitted effect of over 45% in size
# In short: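 In quantitative HTS format, compounds at 15 concentrations were applied to HepG2 cells double-transfected with hCAR and CYP2B6-2.2kb under 50 nM CITCO stimulation; live-cell protease activity was read after 23 hr via CellTiter-Fluor.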
# [7] = target: Nuclear receptor subfamily 1 group I member 3 (Homo sapiens) (UniProt Q14994); experiment: qHTS assay to identify small molecule antagonists of the constitutive androstane receptor (CAR) signaling pathway (AID 1224838); note: nearly all actives have a fitted effect of over 40% in size
# In short: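 CITCO-stimulated (50 nM final) HepG2 cells stably transfected with hCAR and CYP2B6-2.2kb luciferase were exposed to compounds at 15 concentrations for 24 h at 37 C/5% CO2. A luciferase reagent was added and luminescence recorded after 30 min.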
# [8] = target: Nuclear receptor subfamily 1 group I member 3 (Homo sapiens) (UniProt Q14994); experiment: qHTS assay to identify small molecule agonists of the constitutive androstane receptor (CAR) signaling pathway (AID 1224839); note: nearly all actives have a fitted effect of over 15% in size; note: potency is the fitted concentration of half-maximal effect
# In short: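 Double-stable HepG2 cells (hCAR, CYP2B6-2.2kb) seeded 4 h before compound addition. Exposure 24 h with 0.75 uM PK11195 final. Luciferase detected by ONE-Glo.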
# [9] = qHTS assay to identify small molecule antagonists of the estrogen related receptor signaling pathway with the pleiotropic PPARgamma coactivator (PGC) from Tox21 10K library - cell viability counter screen (AID 1224840; active = well fitted cell-killing curve with a large enough effect in the repeat runs, not every such curve was filed as active; note: nearly all actives have a fitted effect of over 40% in size)
# In short: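 Viability counter screen, PGC/ERR cells: 17.5 h compound exposure at 37 C, CellTiter-Fluor fluorescence endpoint.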
# [10] = qHTS assay to identify small molecule antagonists of the estrogen related receptor (ERR) signaling pathway - cell viability counter screen (AID 1224818); note: series mostly up to about 46 µM
# In short: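 Cytotoxicity check run alongside the ERR antagonist screen: cells exposed to test compounds 17.5 h at 37 C, viability taken as CellTiter-Fluor fluorescence intensity.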
# [11] = qHTS assay to identify small molecule antagonists of the estrogen related receptor (ERR) signaling pathway (AID 1224819; note: series mostly up to about 46 µM; nearly all actives have a fitted effect of over 50% in size)
# In short: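 ERR reporter cells were plated at 2,000 cells/well and left 6 h at 37 C/5% CO2 before pin-tool transfer of compounds in DMSO. After 18 h at 37 C, One-Glo was added and luminescence was read 30 min later at room temperature.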
# [12] = qHTS assay to identify small molecule agonists of the estrogen related receptor (ERR) signaling pathway (AID 1224820)
# In short: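 After 6 h plating (2,000 cells/well) and 18 h compound treatment at 37 C, ERR cells were lysed with One-Glo and luminescence read after 30 min at room temperature.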
# [13] = tested on: estrogen-related receptor alpha (ERRalpha) with PGC-1alpha coactivator, human; experiment: qHTS assay to identify small molecule antagonists of the estrogen related receptor signaling pathway with the pleiotropic PPARgamma coactivator (PGC) (AID 1224821; calls by dose curve;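 note: series mostly up to about 46 µM; lower luminescence signal means antagonism of PGC/ERR signalling; nearly all actives have a fitted effect of over 50% in size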)
# In short: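 Luminescence from One-Glo luciferase reagent (30 min, room temperature) measured after 18 h compound treatment at 37 °C. Cells carry the PGC/ERR reporter and were seeded 6 h prior to dosing.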
# [14] = qHTS assay to identify small molecule antagonists of the estrogen related receptor signaling pathway with the pleiotropic PPARgamma coactivator (PGC) cell viability counter screen (AID 1224822; note: series mostly up to about 46 µM)
# In short: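 Viable cell signal (CellTiter-Fluor, 30 min, 37 C/5% CO2) was measured in PGC/ERR cells after a 17.5 h compound incubation.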
# [15] = qHTS assay to identify small molecule agonists of the estrogen related receptor signaling pathway with the pleiotropic PPARgamma coactivator (PGC) (AID 1224823)
# In short: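 Luminescence from One-Glo reagent (30 min, room temperature) was read after 18 h compound treatment at 37 C of PGC/ERR cells plated 6 h beforehand; compounds delivered in DMSO by pin tool.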
# [16] = qHTS assay to identify small molecule antagonists of the estrogen related receptor (ERR) signaling pathway from Tox21 library - cell viability counter screen (AID 1224834); note: nearly all actives have a fitted effect of over 30% in size
# In short: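 In this quantitative HTS format, ERR cells receive compounds in DMSO and are incubated for 17.5 h at 37 C. Live-cell protease activity is then detected with CellTiter-Fluor.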
# [17] = target: Luciferin 4-monooxygenase (Photinus pyralis) (UniProt P08659); experiment: qHTS assay to identify small molecule inhibitors of firefly luciferase (AID 1224835); note: nearly all actives have a fitted effect of over 25% in size; note: potency is the fitted concentration of half-maximal effect
# In short: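 Biochemical qHTS: compounds run as interplate titrations against purified firefly enzyme, with D-luciferin and ATP each at its KM concentration. Light output recorded by CCD imaging.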
# [18] = qHTS assay to identify small molecule antagonists of the estrogen related receptor signaling pathway with the pleiotropic PPARgamma coactivator (PGC) from Tox21 10K library (AID 1224841; call rule not given here)
# In short: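 In the PGC/ERR line, DMSO solutions of test chemicals are pin-delivered to 2,000 cells/well six hours after dispensing. Following eighteen hours' incubation, One-Glo reagent is added and luminescence recorded.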
# [19] = qHTS assay to identify small molecule agonists of the estrogen related receptor signaling pathway with the pleiotropic PPARgamma coactivator (PGC) from Tox21 10K library (AID 1224842); note: nearly all actives have a fitted effect of over 15% in size
# In short: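 PGC/ERR reporter cell line, 2,000 cells per well, incubated 6 h at 37 C before 23 nL compound in DMSO was added. After 18 h at 37 C, One-Glo luminescence read following 30 min at room temperature.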
# [20] = qHTS assay to identify small molecule agonists of the retinoic acid receptor (RAR) signaling pathway (AID 1159553)
# In short: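 Compounds dissolved in DMSO were pinned onto C3RL4 cells seeded the previous day, and plates were held 6 hr at 37 C. RARE-driven luciferase output was then read by luminescence.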
# Sequence of Retinoic acid receptor RXR-alpha (Homo sapiens) (P19793 whole entry, looked up): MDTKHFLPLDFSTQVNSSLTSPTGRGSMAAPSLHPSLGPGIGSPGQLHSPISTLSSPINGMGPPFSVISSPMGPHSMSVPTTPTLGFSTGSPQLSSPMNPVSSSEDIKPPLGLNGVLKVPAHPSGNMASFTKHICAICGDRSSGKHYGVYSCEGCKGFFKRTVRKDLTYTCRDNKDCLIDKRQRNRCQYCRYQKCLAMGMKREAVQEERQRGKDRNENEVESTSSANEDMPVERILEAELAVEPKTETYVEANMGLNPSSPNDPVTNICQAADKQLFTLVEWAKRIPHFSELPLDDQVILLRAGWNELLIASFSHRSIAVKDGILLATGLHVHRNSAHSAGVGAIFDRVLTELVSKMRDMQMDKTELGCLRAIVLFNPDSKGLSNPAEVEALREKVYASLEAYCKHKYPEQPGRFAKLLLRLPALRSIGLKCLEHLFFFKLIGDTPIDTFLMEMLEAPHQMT
# Sequence of Nuclear receptor subfamily 1 group I member 3 (Homo sapiens) (Q14994 whole entry, looked up): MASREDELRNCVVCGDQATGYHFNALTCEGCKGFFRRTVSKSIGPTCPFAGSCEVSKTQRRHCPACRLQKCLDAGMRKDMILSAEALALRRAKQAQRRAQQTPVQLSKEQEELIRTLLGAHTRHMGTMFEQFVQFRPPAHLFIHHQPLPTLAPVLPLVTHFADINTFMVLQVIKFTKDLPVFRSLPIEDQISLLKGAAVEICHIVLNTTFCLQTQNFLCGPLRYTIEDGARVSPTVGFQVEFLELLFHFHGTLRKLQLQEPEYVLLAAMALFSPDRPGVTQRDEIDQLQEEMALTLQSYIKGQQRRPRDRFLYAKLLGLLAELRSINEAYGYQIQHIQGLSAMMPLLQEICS
# Sequence of Luciferin 4-monooxygenase (Photinus pyralis) (P08659 whole entry, looked up): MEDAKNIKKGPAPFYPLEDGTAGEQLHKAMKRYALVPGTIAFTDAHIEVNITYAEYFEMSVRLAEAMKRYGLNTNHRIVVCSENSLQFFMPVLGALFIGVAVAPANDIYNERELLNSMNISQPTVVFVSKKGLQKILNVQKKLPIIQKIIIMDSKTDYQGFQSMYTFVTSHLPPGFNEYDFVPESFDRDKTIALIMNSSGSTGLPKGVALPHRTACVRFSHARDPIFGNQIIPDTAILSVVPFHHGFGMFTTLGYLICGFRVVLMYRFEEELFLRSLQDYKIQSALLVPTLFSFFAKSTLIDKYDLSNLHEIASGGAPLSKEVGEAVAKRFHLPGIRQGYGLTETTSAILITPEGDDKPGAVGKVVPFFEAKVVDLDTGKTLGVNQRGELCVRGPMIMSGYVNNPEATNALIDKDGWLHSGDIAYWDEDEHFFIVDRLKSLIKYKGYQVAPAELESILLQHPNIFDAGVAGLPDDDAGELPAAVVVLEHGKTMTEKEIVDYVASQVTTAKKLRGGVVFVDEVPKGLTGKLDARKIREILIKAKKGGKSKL
SMILES,Potency [1],outcome [2],outcome [3],outcome [4],Potency [5],Potency [6],outcome [7],Potency [8],outcome [9],outcome [10],outcome [11],outcome [12],outcome [13],outcome [14],outcome [15],Potency [16],Potency [17],Potency [18],outcome [19],Potency [20]
O=C(/N=N/C(=O)OCc1ccccc1)OCc1ccccc1,inactive,inactive,inactive,inactive,inactive,inactive,inactive,54.5 µM (active),inactive,,,,,,,,,,,
C[C@@H](O)[C@H]1C(=O)N2C(C(=O)O)=C(SCCN=CN)C[C@H]12,inactive,inactive,inactive,,inactive,inactive,inactive,inactive,inactive,inactive,inactive,inactive,inactive,inactive,inactive,inactive,inactive,inactive,inactive,
CC(C)=O,inactive,inactive,inactive,,inactive,inactive,inactive,inactive,inactive,,,,,,,inactive,inactive,,,inactive
CC(CC=O)CCCC(C)(C)O (stereo not drawn),inactive,inactive,inactive,inactive,inactive,inactive,,,inactive,,,,,,,,inactive,,inactive,
Brc1ccc(-c2ccccc2)cc1,inactive,inactive,inactive,,inactive,inactive,inactive,inactive,inactive,,,,,,,inactive,35.5 µM (active),,,inactive
Nc1ccc(S(=O)(=O)Nc2ccc(Cl)nn2)cc1,inactive,inactive,inactive,,inactive,inactive,inactive,inactive,,,,,,,,inactive,inactive,,,
COC(=O)[C@@H]1[C@H]2C[C@H]3c4[nH]c5ccccc5c4CCN3C[C@@H]2CC[C@@H]1O,inactive,inactive,inactive,,inactive,,inactive,,inactive,inactive,inactive,,inactive,inactive,inactive,,inactive,,,
COc1cc2c(cc1OC)[C@@H]1CC(=O)[C@@H](CC(C)C)CN1CC2,inactive,inactive,inactive,,inactive,inactive,inactive,inactive,inactive,,,,,,,inactive,inactive,,,
CNS(=O)(=O)CCc1ccc2[nH]cc(C3CCN(C)CC3)c2c1,inactive,inactive,inactive,,inactive,inactive,inactive,inactive,inactive,inactive,,,,inactive,,inactive,inactive,,,
COc1cc2c(cc1OC)C(=O)CC2,inactive,inactive,inactive,,inactive,inactive,inactive,inactive,inactive,,,,,,,inactive,inactive,,,
CC(C)NCC(O)COc1ccc(COCCOC(C)C)cc1 (stereo not drawn),inactive,inactive,inactive,,inactive,,inactive,inactive,inactive,inactive,,,,inactive,,inactive,inactive,,,
C=COCCOCCOCCOC=C,inactive,inactive,inactive,,inactive,inactive,inactive,inactive,inactive,,,,,,,inactive,inactive,,,
CCCN1C[C@H](CSC)C[C@@H]2c3cccc4[nH]cc(c34)C[C@H]21,inactive,inactive,inactive,,inactive,inactive,,,,inactive,,,,inactive,,inactive,inactive,,,
CN(CCOc1ccc(NS(C)(=O)=O)cc1)CCc1ccc(NS(C)(=O)=O)cc1,inactive,inactive,inactive,,inactive,inactive,,,inactive,inactive,,,,inactive,,,inactive,,,
CCOC(=O)CC(=O)c1ccccc1,inactive,inactive,inactive,,inactive,inactive,inactive,inactive,inactive,,,,,,,inactive,inactive,,,
BrCCCCCBr,inactive,inactive,inactive,,inactive,inactive,inactive,inactive,inactive,,,,,,,inactive,inactive,,,
CC(C(=O)O)c1ccc2c(c1)CC(=O)c1ccccc1S2 (stereo not drawn),inactive,inactive,inactive,,inactive,inactive,inactive,inactive,inactive,,,,,,,inactive,inactive,inactive,,
COc1ccc(C2CNC(=O)C2)cc1OC1CCCC1 (stereo not drawn),inactive,inactive,inactive,,inactive,inactive,,,,inactive,inactive,inactive,inactive,inactive,inactive,,inactive,,inactive,
O=C1CC(c2ccc(Cl)cc2)CC(=O)N1,inactive,inactive,inactive,,inactive,inactive,inactive,inactive,inactive,,,,,,,inactive,inactive,,,
Nc1nnc(-c2cccc(Cl)c2Cl)c(N)n1,inactive,inactive,inactive,,,inactive,,,inactive,inactive,,,,inactive,,inactive,inactive,,,
CC(C)N(c1ccccc1)C(C)C,inactive,inactive,inactive,,inactive,inactive,inactive,inactive,inactive,,,,,,,inactive,inactive,,,
